Tests used:
[1] = target: T1, Serine/threonine-protein kinase TBK1 (Homo sapiens) (UniProt Q9UHD2); conditions: at 1 µM;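 note: values are mean inhibition of TBK1, screened as part of the GSK published kinase inhibitor set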
T1 sequence (whole entry): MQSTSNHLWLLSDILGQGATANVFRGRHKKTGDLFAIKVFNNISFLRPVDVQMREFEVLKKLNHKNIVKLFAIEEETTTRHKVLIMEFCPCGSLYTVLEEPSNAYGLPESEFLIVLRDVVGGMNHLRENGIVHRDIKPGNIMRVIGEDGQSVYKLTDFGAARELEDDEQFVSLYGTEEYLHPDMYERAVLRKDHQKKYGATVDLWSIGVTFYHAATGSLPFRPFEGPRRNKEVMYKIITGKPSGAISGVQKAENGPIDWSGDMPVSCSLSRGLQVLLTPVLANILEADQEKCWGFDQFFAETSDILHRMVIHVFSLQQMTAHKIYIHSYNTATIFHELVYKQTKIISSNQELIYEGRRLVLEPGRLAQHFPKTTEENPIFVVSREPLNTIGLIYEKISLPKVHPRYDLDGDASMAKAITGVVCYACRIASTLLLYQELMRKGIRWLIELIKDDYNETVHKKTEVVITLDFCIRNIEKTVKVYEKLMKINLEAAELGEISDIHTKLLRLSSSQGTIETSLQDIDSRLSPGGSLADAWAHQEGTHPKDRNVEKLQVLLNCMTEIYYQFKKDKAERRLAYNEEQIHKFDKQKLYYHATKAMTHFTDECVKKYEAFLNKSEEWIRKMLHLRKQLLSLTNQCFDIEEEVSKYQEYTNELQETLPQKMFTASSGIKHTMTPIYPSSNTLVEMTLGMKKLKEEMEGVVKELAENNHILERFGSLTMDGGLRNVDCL

[2] = target: T2, Testis-specific serine/threonine-protein kinase 1 (Homo sapiens) (UniProt Q9BXA7); conditions: at 0.1 µM
T2 sequence (whole entry): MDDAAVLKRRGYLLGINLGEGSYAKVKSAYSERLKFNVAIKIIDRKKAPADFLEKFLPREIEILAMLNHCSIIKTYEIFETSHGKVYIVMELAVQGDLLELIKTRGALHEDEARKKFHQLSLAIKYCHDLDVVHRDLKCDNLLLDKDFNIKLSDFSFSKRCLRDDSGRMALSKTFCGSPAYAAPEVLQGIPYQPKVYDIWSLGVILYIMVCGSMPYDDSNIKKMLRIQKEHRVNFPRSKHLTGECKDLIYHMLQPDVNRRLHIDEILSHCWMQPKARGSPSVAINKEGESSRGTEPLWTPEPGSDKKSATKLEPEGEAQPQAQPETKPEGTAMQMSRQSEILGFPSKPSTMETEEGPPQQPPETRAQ

[3] = target: T2, Testis-specific serine/threonine-protein kinase 1 (Homo sapiens); conditions: at 1 µM
[4] = target: T3, Testis-specific serine/threonine-protein kinase 2 (Homo sapiens) (UniProt Q96PF2); conditions: at 0.1 µM
T3 sequence (whole entry): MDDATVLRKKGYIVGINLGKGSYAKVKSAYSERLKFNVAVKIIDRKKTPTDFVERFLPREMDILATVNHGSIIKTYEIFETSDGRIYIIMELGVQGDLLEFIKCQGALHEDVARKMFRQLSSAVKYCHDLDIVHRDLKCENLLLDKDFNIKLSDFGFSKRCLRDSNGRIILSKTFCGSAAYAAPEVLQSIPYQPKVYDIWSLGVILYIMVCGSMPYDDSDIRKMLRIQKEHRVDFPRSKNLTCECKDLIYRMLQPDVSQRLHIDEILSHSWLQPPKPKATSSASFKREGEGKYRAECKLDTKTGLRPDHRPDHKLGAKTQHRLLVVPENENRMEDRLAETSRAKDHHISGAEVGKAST

[5] = target: T3, Testis-specific serine/threonine-protein kinase 2 (Homo sapiens); conditions: at 1 µM
[6] = target: Casein kinase I isoform alpha (Homo sapiens) (UniProt P48729); conditions: at 0.1 µM
Chain of Casein kinase I isoform alpha (Homo sapiens) (P48729 2-337 limits assumed): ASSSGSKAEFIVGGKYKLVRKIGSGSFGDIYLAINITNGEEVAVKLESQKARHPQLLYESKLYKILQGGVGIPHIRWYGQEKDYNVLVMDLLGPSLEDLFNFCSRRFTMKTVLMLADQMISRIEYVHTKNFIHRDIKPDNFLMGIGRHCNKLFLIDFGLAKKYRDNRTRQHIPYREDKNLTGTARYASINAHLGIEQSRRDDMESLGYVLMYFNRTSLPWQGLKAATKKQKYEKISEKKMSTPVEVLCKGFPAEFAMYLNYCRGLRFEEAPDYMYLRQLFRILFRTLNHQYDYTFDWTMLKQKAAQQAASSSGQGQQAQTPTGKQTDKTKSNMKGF

[7] = target: Casein kinase I isoform alpha (Homo sapiens) (UniProt P48729); conditions: at 1 µM
[8] = target: Casein kinase I isoform gamma-1 (Homo sapiens) (UniProt Q9HCP0); conditions: at 0.1 µM
Chain of Casein kinase I isoform gamma-1 (Homo sapiens) (Q9HCP0 whole entry, looked up, canonical isoform): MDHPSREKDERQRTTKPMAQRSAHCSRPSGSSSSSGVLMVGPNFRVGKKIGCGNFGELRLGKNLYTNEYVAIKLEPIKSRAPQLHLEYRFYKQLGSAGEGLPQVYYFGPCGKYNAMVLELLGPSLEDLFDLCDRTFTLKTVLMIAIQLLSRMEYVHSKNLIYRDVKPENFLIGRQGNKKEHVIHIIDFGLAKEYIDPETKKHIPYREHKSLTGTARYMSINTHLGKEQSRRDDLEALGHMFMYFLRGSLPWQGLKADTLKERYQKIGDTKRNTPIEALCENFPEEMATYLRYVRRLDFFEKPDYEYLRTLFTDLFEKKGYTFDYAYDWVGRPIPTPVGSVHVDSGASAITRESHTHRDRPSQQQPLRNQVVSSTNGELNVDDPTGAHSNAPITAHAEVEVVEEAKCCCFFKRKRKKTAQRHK

[9] = target: Casein kinase I isoform gamma-1 (Homo sapiens) (UniProt Q9HCP0); conditions: at 1 µM
[10] = target: Casein kinase I isoform gamma-2 (Homo sapiens) (UniProt P78368); conditions: at 0.1 µM
Chain of Casein kinase I isoform gamma-2 (Homo sapiens) (P78368 whole entry, looked up, canonical isoform): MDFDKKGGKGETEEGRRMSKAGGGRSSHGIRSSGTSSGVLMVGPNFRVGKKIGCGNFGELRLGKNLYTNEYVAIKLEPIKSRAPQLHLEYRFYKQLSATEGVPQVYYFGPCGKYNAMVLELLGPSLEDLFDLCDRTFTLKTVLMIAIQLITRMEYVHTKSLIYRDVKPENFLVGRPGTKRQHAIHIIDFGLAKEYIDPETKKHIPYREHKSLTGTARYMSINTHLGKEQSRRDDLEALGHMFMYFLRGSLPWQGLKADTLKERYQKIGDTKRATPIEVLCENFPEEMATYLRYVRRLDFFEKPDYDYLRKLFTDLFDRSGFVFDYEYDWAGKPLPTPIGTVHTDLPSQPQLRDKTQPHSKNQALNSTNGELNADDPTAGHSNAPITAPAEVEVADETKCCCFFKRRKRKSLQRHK

[11] = target: Casein kinase I isoform gamma-2 (Homo sapiens) (UniProt P78368); conditions: at 1 µM
[12] = target: Casein kinase I isoform gamma-3 (Homo sapiens) (UniProt Q9Y6M4); conditions: at 0.1 µM
Chain of Casein kinase I isoform gamma-3 (Homo sapiens) (Q9Y6M4 whole entry, looked up, canonical isoform): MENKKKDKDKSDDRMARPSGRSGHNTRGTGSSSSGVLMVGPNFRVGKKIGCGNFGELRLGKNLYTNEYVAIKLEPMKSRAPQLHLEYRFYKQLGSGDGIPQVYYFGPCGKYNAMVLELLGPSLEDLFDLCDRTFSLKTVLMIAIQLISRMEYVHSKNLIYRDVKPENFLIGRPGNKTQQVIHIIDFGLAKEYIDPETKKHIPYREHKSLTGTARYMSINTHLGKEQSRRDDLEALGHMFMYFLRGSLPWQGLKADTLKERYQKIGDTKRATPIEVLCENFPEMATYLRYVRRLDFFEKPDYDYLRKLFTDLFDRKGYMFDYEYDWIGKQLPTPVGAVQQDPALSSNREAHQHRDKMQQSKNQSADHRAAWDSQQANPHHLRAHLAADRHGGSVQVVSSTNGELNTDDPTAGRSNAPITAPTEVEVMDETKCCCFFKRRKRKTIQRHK

[13] = target: Casein kinase I isoform gamma-3 (Homo sapiens) (UniProt Q9Y6M4); conditions: at 1 µM
[14] = target: Cyclin-dependent kinase 1 (Homo sapiens) (UniProt P06493); conditions: at 0.1 µM
Chain of Cyclin-dependent kinase 1 (Homo sapiens) (P06493 whole entry, looked up): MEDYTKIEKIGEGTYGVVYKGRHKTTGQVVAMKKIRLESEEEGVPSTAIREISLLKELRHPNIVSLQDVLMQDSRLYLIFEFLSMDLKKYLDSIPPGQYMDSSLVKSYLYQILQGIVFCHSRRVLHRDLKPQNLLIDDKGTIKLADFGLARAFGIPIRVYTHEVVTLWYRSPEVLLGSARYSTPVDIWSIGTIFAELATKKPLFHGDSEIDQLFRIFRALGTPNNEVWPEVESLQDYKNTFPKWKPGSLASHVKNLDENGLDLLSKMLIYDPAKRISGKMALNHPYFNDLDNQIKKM

[15] = target: Cyclin-dependent kinase 1 (Homo sapiens) (UniProt P06493); conditions: at 1 µM
[16] = target: Cyclin-dependent kinase 2 (Homo sapiens) (UniProt P24941); conditions: at 0.1 µM
[17] = target: Cyclin-dependent kinase 2 (Homo sapiens) (UniProt P24941); conditions: at 1 µM
[18] = target: Cyclin-dependent kinase 2 (Homo sapiens) (UniProt P24941); conditions: at 0.1 µM; remark: listed apart in the source
[19] = target: Cyclin-dependent kinase 2 (Homo sapiens) (UniProt P24941); conditions: at 1 µM; remark: listed apart in the source
[20] = target: CDK3/Cyclin E (Homo sapiens) (UniProt P24864+Q00526); conditions: at 0.1 µM;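 note: reported percentages are mean inhibition values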
Chain of CDK3/Cyclin E (Homo sapiens) (P24864 whole entry, looked up): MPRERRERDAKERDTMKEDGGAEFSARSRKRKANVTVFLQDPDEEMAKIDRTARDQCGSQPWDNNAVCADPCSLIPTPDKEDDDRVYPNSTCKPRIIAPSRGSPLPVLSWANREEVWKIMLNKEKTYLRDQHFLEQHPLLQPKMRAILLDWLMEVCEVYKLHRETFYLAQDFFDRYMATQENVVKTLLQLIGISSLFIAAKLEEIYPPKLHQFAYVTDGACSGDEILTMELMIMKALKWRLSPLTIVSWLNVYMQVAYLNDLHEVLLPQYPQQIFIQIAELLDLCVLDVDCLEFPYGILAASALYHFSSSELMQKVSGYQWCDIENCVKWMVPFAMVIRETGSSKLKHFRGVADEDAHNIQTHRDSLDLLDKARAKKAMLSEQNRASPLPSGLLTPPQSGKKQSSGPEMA
Chain of CDK3/Cyclin E (Homo sapiens) (Q00526 whole entry, looked up): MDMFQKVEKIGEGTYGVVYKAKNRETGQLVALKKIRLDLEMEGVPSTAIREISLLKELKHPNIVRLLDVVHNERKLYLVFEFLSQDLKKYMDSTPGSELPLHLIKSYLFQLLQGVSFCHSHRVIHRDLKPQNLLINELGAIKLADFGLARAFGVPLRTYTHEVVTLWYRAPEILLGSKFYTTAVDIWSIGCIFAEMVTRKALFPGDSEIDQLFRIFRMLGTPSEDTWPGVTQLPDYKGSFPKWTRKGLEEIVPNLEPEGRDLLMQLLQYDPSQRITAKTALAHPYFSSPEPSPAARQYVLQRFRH

Row | Structure (SMILES) | inhibition [1] | inhibition [2] | inhibition [3] | inhibition [4] | inhibition [5] | inhibition [6] | inhibition [7] | inhibition [8] | inhibition [9] | inhibition [10] | inhibition [11] | inhibition [12] | inhibition [13] | inhibition [14] | inhibition [15] | inhibition [16] | inhibition [17] | inhibition [18] | inhibition [19] | inhibition [20]
1 | NCc1ccc(-n2c(-c3nonc3N)nc3cnccc32)cc1 | 11.6% | 9.68% | 32.2% | 3.06% | 3.08% | 3.56% | 9.76% | 5.74% | 8.48% | 3.49% | 7.87% | 2.05% | 10.7% | 3.12% | 10.5% | 5.13% | 30.4% | 10.1% | 31.4% | 6.87%
2 | COc1ccc2cc(-c3c(-c4ccncc4)nc(-c4ccc([S+](C)[O-])cc4C)n3C)ccc2c1 (stereo not given) | 1.97% | 0.4% | -0.58% | 0.06% | -0.06% | 0.77% | 0.53% | -0.99% | -0.39% | -0.73% | -0.3% | -1.01% | -1.93% | 0.98% | 3.25% | 0.63% | -1.45% | 1.09% | 1.29% | -1.08%
3 | Fc1ccc(-c2nc3n(c2-c2ccncc2)CCS3)cc1 | 2.87% | 3.08% | 2.73% | 1.01% | 0.48% | 10.8% | 42.4% | 0.76% | 5.36% | -1.13% | 4.78% | 0.7% | 8.82% | -2.26% | -3.55% | -1.04% | 1.08% | 0.41% | 0.29% | 4.27%
4 | NS(=O)(=O)c1ccc(N/N=C2\C(=O)Nc3ccc(-c4cnco4)cc32)cc1 | 38.4% | 2.73% | 12.4% | 0.01% | 1.76% | 0.46% | 3.06% | -2.5% | -1.7% | -2.15% | 0.36% | -3.27% | 0.29% | 32.6% | 66.8% | 85.8% | 94.4% | 67.2% | 74.7% | 50%
5 | COc1cc2ncn(-c3cc(OCc4ccccc4C(F)(F)F)c(C(C)=O)s3)c2cc1OC | 2.12% | 2.55% | 3.05% | 1.34% | 1.53% | 3.35% | 2.73% | 2.77% | 3.34% | 2.24% | 3.62% | 2.1% | 2.97% | 0.91% | 2.22% | 0.94% | 2.63% | 2.2% | 3.96% | -1.43%
6 | COc1cc(N2CCN(C(C)C)CC2)ccc1Nc1nc(Nc2ccc(F)cc2C(=O)NC[C@@H](O)CO)c2cc[nH]c2n1 | 4.23% | 45.9% | 84.9% | 15.7% | 53.7% | 4.46% | 12.9% | 2.26% | 17.9% | 2.13% | 15.6% | 2.74% | 31.8% | -2.84% | -2.45% | -1.75% | 4.45% | 0.16% | 0.53% | 3.35%
7 | O=C1Nc2ccc(I)cc2C1=Cc1cc(Br)c(O)c(Br)c1 | 2.5% | 4.56% | 5.45% | 2.33% | 2.81% | 5.08% | 6.76% | 3.7% | 5.38% | 3.7% | 6.34% | 3.79% | 3.16% | 2.76% | 1.43% | 4.61% | 3.86% | 1.77% | 3.35% | -4.12%

Reference: ChEMBL document CHEMBL1961873, “Compounds: GSK PKIS; Assays: Nanosyn kinase panel” (2012)
